For 64 molecules, Potency results are on record in ChEMBL document CHEMBL1201862, “PubChem BioAssay data set” (2004).

Screen size: about 400,000 compounds; about 2,100 (0.53%) were called active. Inconclusive results (about 14%) are left out. How the calls were made is not given here. The sample as a whole holds a higher share of actives than the screen did.

Ataxin-2 (Homo sapiens), sequence (Q99700 whole entry): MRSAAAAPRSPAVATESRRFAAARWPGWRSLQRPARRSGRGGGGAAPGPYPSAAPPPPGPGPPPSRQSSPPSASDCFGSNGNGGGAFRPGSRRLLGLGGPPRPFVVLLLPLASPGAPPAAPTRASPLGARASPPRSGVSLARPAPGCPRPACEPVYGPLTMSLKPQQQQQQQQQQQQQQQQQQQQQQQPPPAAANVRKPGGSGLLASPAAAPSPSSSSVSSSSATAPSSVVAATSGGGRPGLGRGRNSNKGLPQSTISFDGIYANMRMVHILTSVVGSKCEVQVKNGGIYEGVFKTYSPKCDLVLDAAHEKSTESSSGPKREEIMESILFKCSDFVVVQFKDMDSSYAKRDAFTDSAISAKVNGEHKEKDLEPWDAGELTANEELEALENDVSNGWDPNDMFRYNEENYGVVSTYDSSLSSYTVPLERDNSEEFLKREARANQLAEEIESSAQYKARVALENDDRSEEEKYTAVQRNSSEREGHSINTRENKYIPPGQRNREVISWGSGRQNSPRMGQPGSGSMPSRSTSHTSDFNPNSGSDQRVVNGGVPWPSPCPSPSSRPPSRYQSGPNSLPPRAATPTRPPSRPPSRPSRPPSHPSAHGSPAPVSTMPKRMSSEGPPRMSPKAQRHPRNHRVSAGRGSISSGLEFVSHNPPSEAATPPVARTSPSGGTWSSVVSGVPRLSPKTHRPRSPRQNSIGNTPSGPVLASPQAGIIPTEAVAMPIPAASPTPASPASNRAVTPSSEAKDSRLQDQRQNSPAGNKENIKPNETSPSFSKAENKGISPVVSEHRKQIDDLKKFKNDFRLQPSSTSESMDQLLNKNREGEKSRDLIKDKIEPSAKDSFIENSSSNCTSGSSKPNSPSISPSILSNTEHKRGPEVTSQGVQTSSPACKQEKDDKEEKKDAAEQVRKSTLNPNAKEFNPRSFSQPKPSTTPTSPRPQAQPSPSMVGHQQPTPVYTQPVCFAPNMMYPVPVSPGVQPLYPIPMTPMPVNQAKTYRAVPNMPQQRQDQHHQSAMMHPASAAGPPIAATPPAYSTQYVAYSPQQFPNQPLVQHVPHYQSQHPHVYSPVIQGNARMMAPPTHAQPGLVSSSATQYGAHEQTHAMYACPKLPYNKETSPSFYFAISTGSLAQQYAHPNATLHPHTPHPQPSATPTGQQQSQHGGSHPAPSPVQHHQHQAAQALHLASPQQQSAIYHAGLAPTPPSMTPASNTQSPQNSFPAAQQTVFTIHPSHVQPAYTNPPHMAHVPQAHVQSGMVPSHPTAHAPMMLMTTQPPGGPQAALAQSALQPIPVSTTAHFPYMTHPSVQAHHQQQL

This assay has as its target Ataxin-2 (Homo sapiens) (UniProt Q99700). Kind of assay: qHTS for Inhibitors of ATXN expression. In kind it is functional.
For `CCOC(=O)/C(=C\C=C1/Sc2cc(OCC)c(OCC)cc2N1CC)C(C)=O`, the Potency entry was “inactive”.

`O=C(CCCCCn1c(=S)[nH]c2ccc(N3CCOCC3)cc2c1=O)NCc1ccc(Cl)cc1`: the Potency result is “inactive”.

In the case of `COc1cc(C=C2C(=O)C=CC2=O)ccc1O`, the Potency is 14.1 µM (active).

Regarding `Cc1ccc2nc(Cl)c(C#N)cc2c1`, the Potency result was “inactive”.

On to `OCCCc1nc2n(n1)C(c1ccccc1Cl)C=C(c1cccs1)N2` (centres undefined), for which the Potency result is “inactive”.

For `Cc1[nH]c2ccccc2c1C(=O)CSc1ccc(Cl)cc1`, the Potency result is “inactive”.

As to `O=C(CN1C(=O)NC2(CCCCC2)C1=O)Oc1ccc2ccc(=O)oc2c1`, the Potency entry is “inactive”.

As for `COc1ccc(-c2nc3ccccc3c(=O)n2CCOc2c(C)cccc2C)cc1`, the Potency result is “inactive”.

Turning to `CC(=O)Nc1ccc(NC(=O)C(C)OC(=O)/C=C/c2cccs2)cc1` (centres undefined), the Potency entry is “inactive”.

`O=C(CC1Sc2ccccc2NC1=O)OCc1cc(=O)oc2cc(O)ccc12` (centres undefined): the Potency entry is “inactive”.

Regarding `CC(C)N(Cc1ccccc1)C(=O)COC(=O)c1cnc(Cl)c(Cl)c1`, the Potency is 39.8 µM (active).

Regarding `CCc1cccc2c1Sc1ccccc1CC2N1CCNCC1` (centres undefined), the Potency is 39.8 µM (active).

As for `C=C1C(=O)OC2CC1C(O)CC(C)=CCCC(C)=CC(O)CC2C` (centres undefined), the Potency was 15 µM (active).

`CCOC(=O)C(CC(=O)O)NCc1ccco1` (centres undefined): the Potency entry was “inactive”.

On to `CCN(CC)c1c([N+](=O)[O-])c(=O)n(CC)c2ccccc12`, for which the Potency entry was “inactive”.

Regarding `O=c1oc2cc(O)ccc2cc1-c1ccccc1`, the Potency result is “inactive”.

As for `C/C(CC1CC2=C(CC1(C)C)C(C)(C)CCC2)=N\NC(N)=S` (centres undefined), the Potency was 35.5 µM (active).

For `OCC1(CC2CCCCO2)CCN(Cc2ccccc2-c2ccco2)CC1` (centres undefined), the Potency result is “inactive”.

Take `CC(=O)CC1OC(O)=C(Br)/C1=N/Cc1ccccc1` (centres undefined): the Potency was 20 µM (active).

As to `Cc1ccc(S(=O)(=O)N2CCCC(CCC(=O)NCc3ccccc3F)C2)s1` (centres undefined), the Potency entry was “inactive”.

As for `O=[N+]([O-])c1c(NCCCO)cc(SCc2ccco2)c2nonc12`, the Potency was 31.6 µM (active).

For `COc1cccc(C=O)c1OCCCOc1cccc2cccnc12`, the Potency is 39.8 µM (active).

Consider `CCCCc1c(-c2ccccc2F)ncn1CCc1ccccc1OC`, for which the Potency was 31.6 µM (active).

For the molecule `O=C(NCCOC(=O)c1ccccc1)c1ccccc1`, the Potency entry was “inactive”.

In the case of `OC[C@@H]1[C@@H](c2ccccc2)C(c2cccc(Cl)c2)=NN1c1ccccc1`, the Potency entry was “inactive”.

Consider `COc1ccc(OC)c(N/C=C/C(=O)c2ccc(OC)c(OC)c2)c1`, for which the Potency result was “inactive”.

Regarding `O=C(NC1CCN(Cc2ccccc2)CC1)c1ccc(Cn2c(=S)[nH]c3ccc(N4CCOCC4)cc3c2=O)cc1`, the Potency result is “inactive”.

Take `COCC(=O)OC1CCn2c1nc1c2C(=O)C(C)=C(NC(C)=O)C1=O` (centres undefined): the Potency is 10 µM (active).

Consider `N#Cc1ccc(/C=C/C(=O)c2cccnc2)cc1`, for which the Potency is 25.1 µM (active).

Regarding `O=C(O)/C(=C\c1ccco1)NC(=O)c1ccco1`, the Potency result was “inactive”.

On to `CCOC(=O)c1c(-c2ccc(Cl)cc2)csc1NC(=O)CNCc1ccco1`, for which the Potency result was “inactive”.

Regarding `O=C(Cc1ccccc1)Nc1cc([N+](=O)[O-])ccc1N1CCOCC1`, the Potency result is “inactive”.

In the case of `COc1cc(OC)c(-c2cc(C(=O)NCc3ccc(F)cc3)c3c(-c4ccccc4)[nH]nc3n2)cc1OC`, the Potency is 44.7 µM (active).

As for `COC(=O)c1ccc(COc2cccn3c(N(C)C(=O)CCC4CCCC4)c(C)nc23)cc1`, the Potency was 35.5 µM (active).

Turning to `Cc1cc(C)cc(N2C(=O)C=CC2=O)c1`, the Potency is 28.2 µM (active).

For the molecule `COc1ccc(C(=O)NNC(=O)CSc2nc3c(=O)n(C)c(=O)n(C)c3[nH]2)cc1`, the Potency result was “inactive”.

With `CCN(CC)c1ccc2c(Cl)c(Br)c(=O)oc2c1`, the Potency result is “inactive”.

On to `CN1CCN(c2ccc(NC(=O)c3sc4ccccc4c3Cl)cc2)CC1`, for which the Potency entry was “inactive”.

Consider `N#Cc1c(N)n(Cc2ccccc2)c(=O)c2cc([N+](=O)[O-])ccc12`, for which the Potency result is “inactive”.

As for `CC1(C)Cc2c(cnn2-c2cccc(F)c2)C(NC(=O)CSc2ccccn2)C1` (centres undefined), the Potency entry is “inactive”.

Turning to `Cc1cccn2c(=O)c3cc(C(=O)N4CCCCC4)sc3nc12`, the Potency result is “inactive”.

Take `O=C(Nc1ccc(Cl)cn1)c1ccccc1SCc1ccccc1`: the Potency entry was “inactive”.

In the case of `S=C(Nc1ccc2nc(-c3ccccn3)c(-c3ccccn3)nc2c1)N1CCCCCC1`, the Potency result was “inactive”.

Consider `COc1ccc(OC)c2sc(NC(=O)c3ccc(Cl)s3)nc12`, for which the Potency entry is “inactive”.

On to `Cc1ccc(-c2nc(Nc3ccc(N4CCOCC4)cc3)c3ccccc3n2)cc1`, for which the Potency result is “inactive”.

Take `COc1ccc(CN(C)C(C)C(=O)N(C)CC(=O)Nc2ccc(C)cc2)cc1F` (centres undefined): the Potency result was “inactive”.

Turning to `O=C(c1cc(-c2ccc(F)cc2)nc2ccccc12)N1CCN(C2CCS(=O)(=O)C2)CC1` (centres undefined), the Potency result is “inactive”.

Regarding `COC(=O)[C@]12CCCCC=C1N(Cc1cccc3ccccc13)C(=O)[C@H](CC(=O)N1CCN(C(=O)c3ccco3)CC1)C2`, the Potency was 22.4 µM (active).

As to `O=c1oc2cc(O)ccc2cc1S(=O)(=O)c1ccccc1`, the Potency entry was “inactive”.

On to `O=C(CN(C(=O)CCC(=O)Nc1nccs1)c1ccccc1F)NCc1ccc(F)cc1`, for which the Potency entry was “inactive”.

Take `CC(C)Cn1nc(NC(=O)c2cccs2)c2cc3ccccc3nc21`: the Potency entry is “inactive”.

Turning to `COCc1cc(C)nc(SCC(=O)Nc2nc(C)cs2)c1C#N`, the Potency entry is “inactive”.

Take `CCOc1ncccc1C(=O)N(CC)CC(=O)NCc1ccc(Cl)cc1`: the Potency result was “inactive”.

`OCCCNc1nc(-c2ccccc2)c2cc(Cl)ccc2n1`: the Potency result was “inactive”.

As to `NC(=O)NN=C1CCN2CCCc3cccc1c32`, the Potency entry is “inactive”.

As for `CCN(C(=O)COC(=O)CCC(=O)c1ccc(Cl)cc1)c1c(N)n(Cc2ccccc2)c(=O)[nH]c1=O`, the Potency result was “inactive”.

As for `CCC/C=C/c1ccc(CN2C(CC(C)C)C(=O)N(Cc3cn(CCC4OCCCO4)nn3)CCS2(=O)=O)cc1` (centres undefined), the Potency was 39.8 µM (active).

As for `Cc1cccc(C)c1OCCn1c(C2CC(=O)N(Cc3ccc(F)cc3)C2)nc2ccccc21` (centres undefined), the Potency was 39.8 µM (active).

On to `Cc1ccc(NC(=O)COC(=O)c2c[nH]c3ccccc23)cc1C`, for which the Potency result is “inactive”.

`CCOC(=O)c1sc(NC(=O)c2nc3nc(C)cc(C(F)F)n3n2)c(C(=O)OC)c1C`: the Potency result is “inactive”.

With `CC(C)CCn1c(=O)c2ccccc2n2c(S)nnc12`, the Potency result is “inactive”.

As to `COc1cccc(C2Oc3ccccc3C3CC(c4cccs4)=NN32)c1` (centres undefined), the Potency result is “inactive”.

Regarding `CCCSc1ccc(-c2nn(-c3ccccc3)cc2/C=C(/C#N)C(=O)NCCCOC)cc1`, the Potency entry is “inactive”.

Consider `O=C(N/N=C\c1c(O)ccc2ccccc12)c1cncc(Br)c1`, for which the Potency result was “inactive”.
